Holding throughout (settings): mRNA level, 48 h; actives raise or lower the signal
Read-out in assay [1]: ABC Transporter (ABCB11), ABCB11 (gene 8647)
Description: LTEA_HepaRG_ABCB11: Life Technologies and Expression Analysis (LTEA) Assay for ABC Transporter (ABCB11) using HepaRG (AID 2283463). In a few lines: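 ABCB11 transcript levels are read by Fluidigm TaqMan qRT-PCR after 48 h chemical treatment of human HepaRG cells. Concentrations span 100 uM downward in half-log steps with 0.5% DMSO; gain or loss is fitted against DMSO controls.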

Read-out in assay [2]: ABC Transporter (ABCC2), ABCC2 (gene 1244)
Description: LTEA_HepaRG_ABCC2: Life Technologies and Expression Analysis (LTEA) Assay for ABC Transporter (ABCC2) using HepaRG (AID 2283464). In a few lines:
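HepaRG cells were plated 48 h, switched to serum-free induction medium, then exposed in duplicate for 48 h to 8 concentrations (top 100 uM, half-log steps, 0.5% DMSO). ABCC2 mRNA was measured by qRT-PCR normalized to ACTB/GAPDH/POLR2A; bidirectional fitting versus DMSO.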

Read-out in assay [3]: Broad substrate specificity ATP-binding cassette transporter ABCG2 (Homo sapiens) (UniProt Q9UNQ0)
In words: LTEA_HepaRG_ABCG2: Life Technologies and Expression Analysis (LTEA) Assay for ABC Transporter (ABCG2) using HepaRG (AID 2283465). The method in brief: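 Read-out is ABCG2 mRNA induction or loss quantified by qRT-PCR after 48 h chemical treatment of human HepaRG cells, normalized to three housekeeping genes. Concentrations reached 100 uM top in half-log steps; fitting was bidirectional against 0.5% DMSO.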

Read-out in assay [4]: ATP-citrate lyase (ACLY), ACLY (gene 47)
In words: LTEA_HepaRG_ACLY: Life Technologies and Expression Analysis (LTEA) Assay for ATP-citrate lyase (ACLY) using HepaRG (AID 2283466). The method in brief:
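HepaRG, 48 h exposure, 8-pt half-log dilutions (top 100 uM), 0.5% DMSO. Readout: ACLY mRNA, TaqMan qRT-PCR, housekeeping-normalized (ACTB/GAPDH/POLR2A). Bidirectional curve fit vs DMSO.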

Read-out in assay [5]: Peroxisomal acyl-coenzyme A oxidase 1 (ACOX1) gene, ACOX1 (gene 51)
In words: LTEA_HepaRG_ACOX1: Life Technologies and Expression Analysis (LTEA) Assay for Peroxisomal acyl-coenzyme A oxidase 1 (ACOX1) gene using HepaRG (AID 2283467). In a few lines:
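Measured by qRT-PCR against three housekeeping genes: ACOX1 transcript change in human HepaRG cells after 48 h dosing. Concentrations ran up to 100 uM in half-log steps. Curves were fitted bidirectionally relative to 0.5% DMSO.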

Read-out in assay [6]: Alkaline Phosphatase, Placental (ALPP) gene, ALPP (gene 250)
Description: LTEA_HepaRG_ALPP: Life Technologies and Expression Analysis (LTEA) Assay for Alkaline Phosphatase, Placental (ALPP) gene using HepaRG (AID 2283468). In a few lines:
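Differentiated human HepaRG cells were plated and cultured 48 h, then exposed in duplicate for 48 h in serum-free induction medium to eight half-log concentrations from 100 uM in 0.5% DMSO. ALPP mRNA was measured by TaqMan qRT-PCR, normalized to ACTB, GAPDH, POLR2A.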

Read-out in assay [7]: Bcl-2 (BAX) gene, BAX (gene 581)
In words: LTEA_HepaRG_BAX: Life Technologies and Expression Analysis (LTEA) Assay for Bcl-2 (BAX) gene using HepaRG (AID 2283470). In a few lines:
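Differentiated human HepaRG cells, plated 48 h then switched to serum-free induction medium, were exposed 48 h to 8 half-log concentrations up to 100 uM in 0.5% DMSO; BAX mRNA measured by qRT-PCR, normalized to ACTB, GAPDH, POLR2A.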

Read-out in assay [8]: adenosine kinase (ADK) gene, ADK (gene 132)
Description: LTEA_HepaRG_ADK: Life Technologies and Expression Analysis (LTEA) Assay for adenosine kinase (ADK) gene using HepaRG (AID 2283471). The method in brief: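 Differentiated HepaRG cells dosed 48 h in serum-free induction medium, 0.5% DMSO vehicle, eight half-log concentrations from 100 uM, in duplicate. ADK mRNA by TaqMan qRT-PCR normalised to ACTB, GAPDH, POLR2A; bidirectional fit versus DMSO.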

Read-out in assay [9]: Alpha-fetoprotein (AFP) gene, AFP (gene 174)
Description: LTEA_HepaRG_AFP: Life Technologies and Expression Analysis (LTEA) Assay for Alpha-fetoprotein (AFP) gene using HepaRG (AID 2283472). In a few lines:
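Human HepaRG cells plated 48 h, then switched to serum-free induction medium and exposed in duplicate for 48 h to 8-point half-log series from 100 uM in 0.5% DMSO. AFP mRNA by qRT-PCR, normalized to ACTB, GAPDH, POLR2A; bidirectional fit versus DMSO.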

Read-out in assay [10]: Bcl-2 (BAD) gene, BAD (gene 572)
In words: LTEA_HepaRG_BAD: Life Technologies and Expression Analysis (LTEA) Assay for Bcl-2 (BAD) gene using HepaRG (AID 2283469). In a few lines:
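BAD transcript change, measured by qRT-PCR against three housekeeping genes and fitted in both directions relative to 0.5% DMSO, after 48 h chemical treatment of human HepaRG liver cells at concentrations up to 100 uM.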

Calls of active or inactive are those of the source. The calls were made as follows: active = hit-call score of the fitted dose curve at least 0.9, where 1 is the maximum; inactive = score below 0.9.

As a reminder, the AC50 is the concentration giving half of the maximal activity seen.

Broad substrate specificity ATP-binding cassette transporter ABCG2 (Homo sapiens), sequence (Q9UNQ0 whole entry, looked up): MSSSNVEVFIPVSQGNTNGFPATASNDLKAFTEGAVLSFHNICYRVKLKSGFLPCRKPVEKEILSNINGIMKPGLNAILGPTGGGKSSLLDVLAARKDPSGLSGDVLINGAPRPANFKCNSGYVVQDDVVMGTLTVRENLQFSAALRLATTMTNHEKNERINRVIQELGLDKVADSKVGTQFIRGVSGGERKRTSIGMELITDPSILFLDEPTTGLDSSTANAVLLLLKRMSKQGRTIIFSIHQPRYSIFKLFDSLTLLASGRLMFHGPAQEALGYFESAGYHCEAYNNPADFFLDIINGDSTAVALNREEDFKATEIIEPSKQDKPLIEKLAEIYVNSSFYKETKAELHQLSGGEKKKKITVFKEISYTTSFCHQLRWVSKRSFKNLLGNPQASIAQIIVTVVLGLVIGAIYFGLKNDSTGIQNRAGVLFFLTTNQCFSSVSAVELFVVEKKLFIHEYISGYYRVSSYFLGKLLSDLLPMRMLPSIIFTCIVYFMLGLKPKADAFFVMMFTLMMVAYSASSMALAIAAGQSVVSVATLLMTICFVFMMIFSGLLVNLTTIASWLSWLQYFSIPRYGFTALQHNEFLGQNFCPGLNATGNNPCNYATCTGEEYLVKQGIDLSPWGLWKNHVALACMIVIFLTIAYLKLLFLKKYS

`COc1ccc(-n2nc(C(F)F)cc2-c2ccc(S(C)=O)cc2)cc1` (stereo not given): the concentration at half-maximal activity (AC50) is 17.3 µM (active) in assay [1] and 30.9 µM (active) in assay [2]. Besides, the result in assay [3], in [4], in assay [5], in assay [6], in [7] and in assay [8] was inactive. Besides, in assay [9], the call was inactive.

For `CC(C)=CCC/C(C)=C\CO`, the result in [1], in assay [2], in [3], in [4], in assay [5] and in assay [6] was inactive. The result in assay [7], in assay [8] and in assay [9] was inactive.

As for `O=C(O)c1cccc(N(Cc2cccnc2)c2ccc(OC(F)F)c(OC(F)F)c2)c1`, the AC50 in [1] was 90.6 µM (active); in assay [4], 83.3 µM (active); in assay [6], 79.9 µM (active). Besides, the molecule was called inactive in assay [2], in [3], in assay [5], in assay [10], in [8] and in [9].

As for `On1ccccc1=S`, the result in [1], in [2], in assay [3], in assay [4], in assay [5] and in [6] was inactive. Moreover, the outcome in assay [10], in assay [7], in assay [8] and in assay [9] was inactive.

For the molecule `O=C(O)c1cccc(Oc2ccccc2)c1`, the outcome in assay [1], in assay [2], in assay [3], in assay [4], in assay [5] and in assay [6] was inactive. Further, the result in assay [10], in [7], in [8] and in assay [9] was inactive.

On to `COC(=O)c1ccccc1O`, for which the molecule was called inactive in assay [1], in assay [2], in assay [3], in [4], in assay [5] and in assay [6]. The call in assay [10], in assay [7], in assay [8] and in assay [9] was inactive.

Turning to `Cc1c(-c2cccnc2)c2ccccc2n1CCCCC(=O)O`, the molecule was called inactive in [1], in assay [2], in [3], in [4], in assay [5] and in assay [6]. The result in assay [10], in [8] and in assay [9] was inactive.

Take `CCOc1cccc(-n2cc(C(=O)N3CCN(c4cc(C(=O)O)c5ccccc5c4)CC3)nc2-c2ccc(C)cc2)c1`: the AC50 is 35.5 µM (active) in [1]; 77.1 µM (active) in assay [2]; 85.6 µM (active) in assay [3]; 86.6 µM (active) in [4]; 70.1 µM (active) in assay [5]; 24.1 µM (active) in [6]. Besides, the figures for the AC50 in assay [8] and in [9] were 82.9 µM (active) and 29.8 µM (active), respectively. In addition, the molecule was called inactive in assay [10].

Regarding `C=CC(=C)CCC=C(C)C`, the call in [1], in assay [2], in [3], in assay [4], in assay [5] and in assay [6] was inactive. Besides, the call in assay [10], in assay [8] and in [9] was inactive.

`CCCN(C1CCN(C(=O)C2CCNCC2)CC1)[C@@H]1CCc2ccc(OC)cc2C1`: the AC50 in assay [1] is 70 µM (active); in [2] it was 76 µM (active); in assay [3], 35.5 µM (active); in assay [5], 33.1 µM (active); in assay [6], 50 µM (active); in assay [9], 76.2 µM (active). In addition, the outcome in assay [4], in assay [10], in assay [7] and in [8] was inactive.

As to `CCOC(=O)c1ccc(C2CCC(NC[C@H](O)COc3ccc(O)c(NS(C)(=O)=O)c3)CC2)cc1` (stereo not given in full), the call in [1], in [2], in assay [3], in [4], in [5] and in assay [7] was inactive. The result in [8] and in [9] was inactive. In assay [6], the AC50 was 1.83 µM (active).

Turning to `CC[C@H](C)C(=O)O[C@H]1C[C@@H](C)C=C2C=C[C@H](C)[C@H](CC[C@@H]3C[C@@H](O)CC(=O)O3)[C@H]21`, the AC50 in assay [1] was 50 µM (active); in [4], 14.8 µM (active). For the same molecule, the outcome in assay [2], in assay [3], in assay [5], in assay [6], in [10] and in assay [7] was inactive. Besides, the molecule was classed as inactive in assay [8] and in [9].

`O=C1CCCCCN1`: the call in assay [1], in assay [2], in assay [3], in [4], in assay [5] and in assay [6] was inactive. The result in assay [10], in assay [8] and in assay [9] was inactive.

`CCCCCCCCCCCCc1ccccc1`: the outcome in [1], in assay [2], in assay [3], in [4], in assay [5] and in [6] was inactive. Besides, the call in assay [10], in [7], in [8] and in [9] was inactive.

In the case of `Cn1c(=O)cc(Oc2ccc(F)cc2F)c2cnc(NCC(C)(C)O)nc21`, the values for the AC50 in [1] and in assay [6] were 12.7 µM (active) and 20.7 µM (active), respectively. In addition, the result in assay [2], in assay [3], in assay [4], in assay [5], in assay [10] and in [7] was inactive. Moreover, the molecule was called inactive in assay [8] and in assay [9].

`CCOC(=O)CC(CC(=O)OCC)(OC(C)=O)C(=O)OCC`: the molecule was classed as inactive in assay [1], in [2], in assay [3], in [4], in [5] and in assay [6]. Moreover, the molecule was classed as inactive in [10], in [7], in assay [8] and in assay [9].

Turning to `CNS(=O)(=O)c1cc(C(=O)N2CCC(CCN3C4CCC3CC(n3c(C)nc5ccccc53)C4)(c3cccc(F)c3)CC2)c(Cl)cc1F` (stereo not given), the AC50 was 24.5 µM (active) in assay [1]; 17.1 µM (active) in [3]; 30.9 µM (active) in [4]; 13.3 µM (active) in [5]; 14.5 µM (active) in assay [6]; 24.6 µM (active) in assay [9]. Moreover, the result in assay [2], in [10], in assay [7] and in assay [8] was inactive.

For `Nc1nc2ncc(CNc3ccc(C(=O)N[C@@H](CCC(=O)O)C(=O)O)cc3)nc2c(=O)[nH]1`, the result in assay [1], in assay [2], in assay [3], in assay [4], in assay [5] and in assay [6] was inactive. The molecule was called inactive in assay [10], in assay [8] and in assay [9].

Consider `COCCOCCOCCOC`, for which the outcome in assay [1], in [2], in assay [3], in assay [4], in assay [5] and in assay [6] was inactive. Also, the result in assay [7], in [8] and in [9] was inactive.

In the case of `O=P(OC(CCl)CCl)(OC(CCl)CCl)OC(CCl)CCl`, the AC50 in [1] is 66.6 µM (active); in [3] it was 78.5 µM (active); in assay [4], 75.9 µM (active); in assay [6], 0.259 µM (active); in assay [7] it was 84.5 µM (active); in [8], 0.272 µM (active). The AC50 in [9] is 15.8 µM (active). Also, the call in [2], in assay [5] and in assay [10] was inactive.

These data come from PubChem BioAssay (EPA / NIEHS).
